Assay outcomes deposited in PubChem by several laboratories.
Sampled rows, rich in hits. Any-hit rate of the full collection: about 4.6%.
NALP3 yeast inh: NALP3 inflammasome inhibitors in reconstituted yeast, primary screen, luminescence, uHTS | Yeast reconstituted NLRP3/ASC/caspase-1, beta-gal luminescence, 24 h | inhibition, % at 10 µM | 0.39% of 330,000 active;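 active = inhibition of 50% or more; inactive = inhibition below 50%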
TIM10 inh: growth inhibitors of isogenic TIM10 control yeast, primary screen, counter-screen for tim10-1 yeast inhibitor project, luminescence, uHTS | S. cerevisiae TIM10 strain growth, BacTiter-Glo luminescence, 24 h | inhibition, % at 10 µM | 1.4% of 330,000 active | AID 463195, 2010;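 active = inhibition of 40% or more at the single tested concentration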;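 also: wild-type TIM10 isogenic control strain grown at permissive 25 °C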
PfHsp90 yeast 2: growth inhibition of PfHsp90-expressing yeast, primary screen, antimalarial PfHsp90 inhibitor project, S. cerevisiae, BacTiter-Glo luminescence, single point, set 2 | BacTiter-Glo ATP, 48 h; yeast lacking PDR1 and PDR3 efflux regulators | 0.32% of 310,000 active | inhibition, % at 9.4 µM | AID 504621, 2011;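 active = every replicate shows inhibition above about 80%, whatever the replicate mean, limit read from the data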
tim10-1 inh: growth inhibitors of tim10-1 mutant yeast, primary screen, luminescence, uHTS; 2.2% of 330,000 active; AID 463190, 2010; S. cerevisiae tim10-1 ts strain growth, BacTiter-Glo, 24 h; inhibition, % at 20 µM;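 active = inhibition of at least 40%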;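 also: mutant grown at 25 °C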
tim23-1 inh: growth inhibitors of tim23-1 mutant yeast, primary screen, luminescence, uHTS; S. cerevisiae tim23-1 growth, BacTiter-Glo luminescence, 24 h; inhibition, % at 20 µM; 1.3% of 330,000 active; AID 463212, 2010;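 active = growth inhibition of the mutant yeast at or above 50%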;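 also: temperature-sensitive mutant grown at 25 °C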
SKKanGAS inh: S. pyogenes SKKanGAS growth inhibitors in kanamycin, primary screen, streptokinase expression inhibitor project, SKKanGAS strain, BacTiter-Glo luminescence | 6 h | AID 1662, 2009 | inhibition, % at 7.5 µM | 1.3% of 300,000 active;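 active = mean replicate score, as percent of positive control median, at least 50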;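 also: strain carries kanamycin resistance gene driven by streptokinase promoter and grows in 40 µg/ml kanamycin; loss of luminescence reflects streptokinase promoter inhibition or plain growth inhibition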
Numbers stand for hits.

Screening COc1ccc(S(=O)(=O)N2CC(C)N(C(=O)N(C)C)C2C)cc1 (centres undefined) returned NALP3 yeast inh inactive, TIM10 inh inactive, PfHsp90 yeast 2 inactive, tim10-1 inh inactive, tim23-1 inh inactive and SKKanGAS inh inactive.
`O=c1c2c(n3cnnc3n1-c1ccccc1)-c1ccccc1CC21CCCC1` gave NALP3 yeast inh inactive, TIM10 inh inactive, PfHsp90 yeast 2 inactive, tim10-1 inh inactive, tim23-1 inh inactive and SKKanGAS inh inactive.
For COc1ccc(CCn2c(S)nc3ccccc3c2=O)cc1 the results were NALP3 yeast inh inactive, TIM10 inh inactive, PfHsp90 yeast 2 inactive, tim10-1 inh inactive, tim23-1 inh inactive and SKKanGAS inh inactive.
`Cc1cccc(-c2noc(C(C)NC(=O)c3ccco3)n2)c1` (centres undefined) gave NALP3 yeast inh inactive, TIM10 inh inactive, PfHsp90 yeast 2 inactive, tim10-1 inh inactive, tim23-1 inh inactive and SKKanGAS inh inactive.
For NCCCn1c(C(=O)c2cc(Cl)c(N)c(Cl)c2)c2ccc(C(F)(F)F)cc2[n+]1[O-] the results were NALP3 yeast inh inactive, TIM10 inh inactive, PfHsp90 yeast 2 inactive, tim10-1 inh inactive, tim23-1 inh inactive and SKKanGAS inh inactive.
Screening COc1ccc(C(=O)Cn2nnc(-c3ccccc3NC(=O)c3ccco3)n2)cc1 returned NALP3 yeast inh inactive, TIM10 inh inactive, PfHsp90 yeast 2 inactive, tim10-1 inh inactive, tim23-1 inh inactive and SKKanGAS inh 55.
For Fc1cc(F)c(C2SCCN2C(=S)Nc2cccc(C(F)(F)F)c2)c(F)c1 (centres undefined) the results were NALP3 yeast inh inactive, TIM10 inh inactive, PfHsp90 yeast 2 inactive, tim10-1 inh inactive, tim23-1 inh inactive and SKKanGAS inh 50.
Screening O=C(COc1ccc(F)cc1Cl)Nc1cccc(S(=O)(=O)N2CCCC2)c1 returned NALP3 yeast inh inactive, TIM10 inh inactive, PfHsp90 yeast 2 inactive, tim10-1 inh inactive and tim23-1 inh inactive.
CCOc1ccc(Oc2ccccc2NC(=O)CCNC(C)=O)cc1 was read as NALP3 yeast inh inactive, TIM10 inh inactive, PfHsp90 yeast 2 inactive, tim10-1 inh inactive, tim23-1 inh inactive and SKKanGAS inh inactive.
For COc1ccc2nc(-n3c(C)ccc3C)sc2c1 the results were NALP3 yeast inh inactive, TIM10 inh inactive, PfHsp90 yeast 2 inactive, tim10-1 inh inactive, tim23-1 inh inactive and SKKanGAS inh 54.4.
Screening O=C(OCC(=O)N1CCc2ccccc2C1)c1ccc(F)cc1Cl returned NALP3 yeast inh inactive, TIM10 inh inactive, tim10-1 inh inactive and tim23-1 inh inactive.
Screening O=C(Nc1c2c(nn1-c1ccc(F)cc1)CS(=O)(=O)C2)c1ccc(Br)o1 returned NALP3 yeast inh inactive, TIM10 inh inactive, PfHsp90 yeast 2 inactive, tim10-1 inh inactive, tim23-1 inh inactive and SKKanGAS inh inactive.
Screening COc1ccc(-c2nc(NC(C)=O)sc2-c2ccc(OC)cc2)cc1 returned NALP3 yeast inh inactive, TIM10 inh inactive, PfHsp90 yeast 2 inactive, tim10-1 inh inactive, tim23-1 inh inactive and SKKanGAS inh 67.
CCN1CCN(Cc2ccc(NC(=O)c3ccc(C)c(/C=C/c4cnc(Nc5cc(N6CCNCC6)nc(C)n5)cn4)c3)cc2C(F)(F)F)CC1 was read as NALP3 yeast inh inactive, TIM10 inh inactive, PfHsp90 yeast 2 inactive, tim10-1 inh inactive, tim23-1 inh inactive and SKKanGAS inh 60.8.
Cc1ccc2cccnc2c1N was read as NALP3 yeast inh inactive, TIM10 inh inactive, PfHsp90 yeast 2 inactive, tim10-1 inh inactive, tim23-1 inh inactive and SKKanGAS inh inactive.
`CCOC(=O)c1cnc(-n2nc(C)cc2C)nc1Nc1ccc(N(C)C)cc1` gave NALP3 yeast inh inactive, TIM10 inh inactive, PfHsp90 yeast 2 inactive, tim10-1 inh inactive, tim23-1 inh inactive and SKKanGAS inh 97.
S=C1Nc2ccccc2Sc2ccc(Cl)cc21 was read as NALP3 yeast inh inactive, TIM10 inh inactive, PfHsp90 yeast 2 inactive, tim10-1 inh inactive, tim23-1 inh inactive and SKKanGAS inh 69.
For CC(C)(C)c1ccc(-n2ncc3c2CCCC3NC(=O)C2(C(N)=O)CC2)cc1 (centres undefined) the results were NALP3 yeast inh inactive, TIM10 inh inactive, PfHsp90 yeast 2 inactive, tim10-1 inh inactive, tim23-1 inh inactive and SKKanGAS inh inactive.
Cc1ccc2c(c1)sc(=NC(=O)C1CC1)n2C was read as NALP3 yeast inh inactive, TIM10 inh inactive, PfHsp90 yeast 2 inactive, tim10-1 inh inactive, tim23-1 inh inactive and SKKanGAS inh inactive.
CN(C)S(=O)(=O)N1CCC(Oc2cccc(C(=O)N3CCSCC3)c2)CC1 was read as NALP3 yeast inh inactive, TIM10 inh inactive, PfHsp90 yeast 2 inactive, tim10-1 inh inactive, tim23-1 inh inactive and SKKanGAS inh inactive.
COc1ccccc1NS(=O)(=O)c1cccc(C(=O)N2CCCCCCC2)c1 was read as NALP3 yeast inh inactive, TIM10 inh inactive, PfHsp90 yeast 2 inactive, tim10-1 inh inactive, tim23-1 inh inactive and SKKanGAS inh inactive.
`COc1ccc(NC(=S)N(C)CC2COc3ccccc3O2)cc1` (centres undefined) gave NALP3 yeast inh inactive, TIM10 inh inactive, PfHsp90 yeast 2 inactive, tim10-1 inh inactive, tim23-1 inh inactive and SKKanGAS inh inactive.
FC(F)(F)c1nnc(Nc2ccc(Cl)cc2)s1 was read as NALP3 yeast inh inactive, TIM10 inh inactive, PfHsp90 yeast 2 inactive, tim10-1 inh inactive, tim23-1 inh inactive and SKKanGAS inh inactive.
Screening CCC(C)Nc1nc(-c2ccccn2)nc2ccccc12 (centres undefined) returned NALP3 yeast inh inactive, TIM10 inh inactive, PfHsp90 yeast 2 inactive, tim10-1 inh inactive, tim23-1 inh inactive and SKKanGAS inh 88.6.
`CC(C)CCN(CC(=O)NCc1ccc(F)cc1)S(=O)(=O)c1ccccc1F` gave NALP3 yeast inh inactive, TIM10 inh inactive, PfHsp90 yeast 2 inactive, tim10-1 inh inactive, tim23-1 inh inactive and SKKanGAS inh inactive.
For COc1ccc(-c2c(C#CC(C)(C)O)c3ccccc3n2C)cc1 the results were NALP3 yeast inh inactive, TIM10 inh inactive, PfHsp90 yeast 2 inactive, tim10-1 inh inactive and tim23-1 inh inactive.
For Cc1ccc(CNC(=S)Nc2ccc(NS(=O)(=O)c3ccc(C)cc3)cc2)cc1 the results were NALP3 yeast inh inactive, TIM10 inh inactive, PfHsp90 yeast 2 inactive, tim10-1 inh inactive, tim23-1 inh inactive and SKKanGAS inh 56.
For Cc1cccc(Cc2cnc(N3C(=N)SC(C)C3=O)s2)c1 (centres undefined) the results were NALP3 yeast inh inactive, TIM10 inh inactive, PfHsp90 yeast 2 inactive, tim10-1 inh inactive, tim23-1 inh inactive and SKKanGAS inh 93.
Cc1[nH]n(-c2ccccc2)c(=O)c1/C=N/NC(=O)c1ccccc1F was read as NALP3 yeast inh inactive, TIM10 inh inactive, PfHsp90 yeast 2 inactive, tim10-1 inh inactive, tim23-1 inh inactive and SKKanGAS inh 90.
For Cc1ccc(S(=O)(=O)CCC(=O)OCC(=O)c2cc(C)ccc2C)cc1 the results were NALP3 yeast inh inactive, TIM10 inh inactive, PfHsp90 yeast 2 inactive, tim10-1 inh inactive, tim23-1 inh inactive and SKKanGAS inh inactive.
